GALK inh – inhibitors of human galactokinase (GALK); P51570; recombinant GALK, Kinase-Glo ATP luminescence, 1 h; Potency, µM (highest dose often 57.5 µM), inactives show at the highest dose activity, negative = inhibition, actives largely listed as inhibitors; 44,000 tested, under 10 active;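 note: plate controls were full GALK reaction for no effect and reaction lacking GALK for full effect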
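Luminescent ATP-depletion readout (Kinase-Glo Plus) after 1 h room-temperature incubation of human GALK (5 nM) with galactose 100 µM and ATP 35 µM, pH 8.0 HEPES/Mg2+ buffer; compounds tested in qHTS format.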
TSG101-PTAP inh – blocks PTAP binding to human TSG101, validation. Q99816. Fluorescence polarization, FITC-PTAP peptide/Tsg101, 20 min. Potency, µM (titrated, usually from 115 µM), most hits filed as inhibitors. 44,000 tested, under 10 active. AID 1347069; note: potency is the fitted concentration of half-maximal effect; 0% is about no effect
Target sequence (Q99816 whole entry, looked up): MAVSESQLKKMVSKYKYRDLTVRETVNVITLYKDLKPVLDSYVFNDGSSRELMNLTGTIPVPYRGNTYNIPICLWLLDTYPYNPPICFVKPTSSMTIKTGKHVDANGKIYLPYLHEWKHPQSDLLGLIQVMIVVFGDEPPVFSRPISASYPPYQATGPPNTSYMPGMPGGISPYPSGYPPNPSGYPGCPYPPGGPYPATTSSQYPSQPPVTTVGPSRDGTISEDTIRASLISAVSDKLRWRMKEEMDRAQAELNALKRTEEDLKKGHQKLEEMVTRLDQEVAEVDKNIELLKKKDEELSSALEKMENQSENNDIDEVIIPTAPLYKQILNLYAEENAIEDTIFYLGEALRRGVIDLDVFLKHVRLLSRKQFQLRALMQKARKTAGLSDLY
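Read-out is FITC fluorescence polarization. Compounds were added to Tsg101 binding domain (10 uM final), then FITC-PTAP peptide (50 nM final), 20 min at r.t. Total S+P intensity flags fluorescent compounds.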
GPR32 ag – activates human resolvin D1 receptor GPR32. AID 1346428. O75388. 2.5% of 48,000 active. CHO-K1 GPR32 beta-arrestin PathHunter luminescence, 90 min; zero percent set by DMSO-only wells. activation, % at 76.9 µM;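 active = activation of at least 60% and not above a set upper limit, about 1 call in 100 departs from these limits; inconclusive = activation of 40% to 60%, or above that upper limit; inactive = activation under 40%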; note: 0% is about no effect
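PathHunter enzyme-fragment complementation, CHO-K1 GPR32 stable line; 2,500 cells/well, overnight attach; cpd 90 min 37 °C 5% CO2; detection reagent 1 h RT; chemiluminescence. DMSO = EC0.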
B2AR arrestin ag – agonists recruiting beta-arrestin to human beta2-adrenergic receptor; P07550; HTLA Tango cells, beta-arrestin recruitment, luciferase luminescence, 18 h; Potency, µM (top dose mostly 46.1 µM), most hits filed as activators; 44,000 tested, under 10 active;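 note: potency is the fitted concentration of half-maximal effect; 0% = DMSO and full agonism = EC100 isoproterenol or metaproterenol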
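Ligand-induced beta-arrestin recruitment to recombinant beta2-AR is measured via a tTA-driven luciferase reporter in Tango cells after 18 hr compound exposure at 37 degrees C. Concentrations span up to 46 microM.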
FH mod – Identification of activators of human fumarate hydratase by quantitative high-throughput screening. AID 1347055, 2019. Potency, µM (doses to about 79.9 µM), inactives show top-dose activity change, negative = inhibition, hits mostly inhibitors. 0.22% of 54,000 active. Fumarate hydratase, mitochondrial (Homo sapiens), P07954. FH coupled MDH/diaphorase resazurin fluorescence, 15 min; note: potency is the fitted concentration of half-maximal effect; % is set by controls: 0 for no effect and ±100 for the full control effect; the screen sought activators but most active calls are inhibition curves; nearly all actives have a fitted effect of over 45% in size
NTMT1 inh – blocks human N-terminal methyltransferase 1 activity | NTMT1 MTase-Glo SAH luminescence, purified enzyme | Potency, µM (doses to about 114 µM), for the others: at the top dose activity change, negative = inhibition, usual class: inhibitors | 2.5% of 59,000 active;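 note: potency is the fitted concentration of half-maximal effect; plate controls were DMSO vehicle for no effect and no enzyme for full effect; nearly all actives have a fitted effect of over 65% in size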
Target sequence (Q9BV86 whole entry, looked up): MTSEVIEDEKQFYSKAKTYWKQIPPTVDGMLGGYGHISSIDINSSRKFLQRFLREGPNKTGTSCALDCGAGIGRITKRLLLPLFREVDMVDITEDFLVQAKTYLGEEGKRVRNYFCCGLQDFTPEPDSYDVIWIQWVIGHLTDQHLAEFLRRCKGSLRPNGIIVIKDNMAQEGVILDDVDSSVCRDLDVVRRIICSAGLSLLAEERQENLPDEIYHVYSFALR
Sfp qHTS opt – inhibits purified B. subtilis Sfp PPTase; shares compounds with NTMT1 inh; purified Sfp PPTase enzyme activity, qHTS; Potency, µM (doses to about 114 µM), without a hit: at the highest dose activity change, negative = inhibition, most hits filed as inhibitors; 78% of 230 active; AID 540350
Bsub HM489 growth – reduces growth of B. subtilis HM489 strain. B. subtilis HM489 (acpS-) growth, BacTiter-Glo, 5 h. Potency, µM (titrated, usually from 114 µM), without a hit: top-dose activity change, negative = inhibition, actives largely listed as inhibitors. shares compounds with NTMT1 inh. AID 540353. 50% of 220 active
Sfp PPTase gel – Sfp PPTase inhibition, gel-based detection; shares compounds with NTMT1 inh; 54% of 220 active; purified Sfp PPTase, gel-based product detection; AID 540355; Potency, µM (series often up to 250 µM), inactives show at the top dose activity change, negative = inhibition, usual class: inhibitors
Sfp gel – inhibits B. subtilis Sfp PPTase in gel-based assay | shares compounds with NTMT1 inh | AID 602362 | Potency, µM (titrated, usually from 250 µM), for inactives: at the top dose activity change, negative = inhibition, most hits filed as inhibitors | purified Sfp PPTase, gel-based product detection | 90% of 45 active
Sfp SAR2 – inhibitors of Bacillus subtilis Sfp PPTase, SAR round 2. shares compounds with NTMT1 inh. Potency, µM (series often up to 57.1 µM), for inactives: at the highest dose activity change, negative = inhibition, most hits filed as inhibitors. purified Sfp enzyme, PPTase activity, qHTS. AID 602370. 87% of 230 active
hGST A1-1 inh – inhibits hGST A1-1 in Sfp inhibitor counter-screen | shares compounds with NTMT1 inh | hGST A1-1 enzyme activity counter-screen, qHTS | Potency, µM (doses to about 114 µM), inactives show at the highest dose activity change, negative = inhibition, hits mostly inhibitors | 55 tested, under 10 active
HSD17B4 inh – HSD17B4 (human) inhibition, HPGD counter-screen; shares compounds with NTMT1 inh; purified HSD17B4, estradiol/NAD+, NADH fluorescence; Potency, µM (titrated, usually from 57.1 µM), for inactives: top-dose activity change, negative = inhibition, usual class: inhibitors; 10% of 230 active
ALDH1A1 counter – ALDH1A1 (human) inhibition, HPGD counter-screen | 93% of 230 active | recombinant ALDH1A1, NADH fluorescence, propionaldehyde/NAD+ | shares compounds with NTMT1 inh | AID 743195 | Potency, µM (titrated, usually from 57.1 µM), for the others: at the highest dose activity change, negative = inhibition, actives largely listed as inhibitors
Active calls of the source: *; ! = not active in a repeat; [ ] = another dose, or the depositor's remark. Hits are enriched below; roughly 3.7% of the tested compounds scored in any of these assays. Unless noted, calls come from the whole dose curve; as a rule, active = well fitted curve in the direction sought with a large enough effect; inconclusive = small, poorly fitted or top-dose-only effect, or another doubt; inactive = no such curve, though single readings can be large; an effect the other way counts as inactive or inconclusive.

`Cc1cc(C)nc(NC(=S)N2CCN(c3nccs3)CC2)c1` gave NTMT1 inh inconclusive, Sfp qHTS opt inconclusive, Bsub HM489 growth -27%, Sfp PPTase gel 20µM*!, Sfp SAR2 4.1µM*!, HSD17B4 inh -15% and ALDH1A1 counter 11µM*.
CC(C)(C)NC(=O)[C@H]1CC[C@H]2[C@@H]3CC[C@H]4NC(=O)CC[C@]4(C)[C@H]3CC[C@]12C was read as FH mod 3% and NTMT1 inh -7%[57.5 µM].
`Cc1cc(C)nc(NC(=S)N2CCN(c3ccc(Cl)c(Cl)c3)CC2)c1` gave NTMT1 inh -9%, Sfp qHTS opt 2.1µM*, Bsub HM489 growth 5.9µM*, Sfp PPTase gel 12µM*, Sfp gel 3µM*, Sfp SAR2 0.91µM*, hGST A1-1 inh inconclusive, HSD17B4 inh -29% and ALDH1A1 counter 8.6µM*.
For O=C1NC(=O)/C(=C\c2ccc3c(c2)OC(F)(F)O3)S1 the results were FH mod inconclusive and NTMT1 inh -2%.
Cc1ccnc(N(C)C(=S)N2CCN(c3cccc(C(F)(F)F)c3)CC2)c1 was read as NTMT1 inh -5%, Sfp qHTS opt inconclusive, Bsub HM489 growth inconclusive, Sfp PPTase gel inconclusive, Sfp SAR2 inconclusive, HSD17B4 inh -18% and ALDH1A1 counter 19µM*.
Cc1cc(NC(=O)c2ccc(NC(=O)Cc3ccc(Cl)c(Cl)c3)cc2)no1 was read as NTMT1 inh 9%.
COc1cccc2c1Oc1nc(-c3ccccc3)nc(SCC(=O)Nc3ccccc3)c1C2 was read as GALK inh 6%, TSG101-PTAP inh inactive, GPR32 ag 2, B2AR arrestin ag inactive, FH mod -34% and NTMT1 inh 1%.
Cc1nc2c(C(=O)NCCc3ccc(Cl)cc3)c[nH]n2c(=O)c1Cc1ccccc1F was read as GALK inh 5%, TSG101-PTAP inh inactive, GPR32 ag 24, B2AR arrestin ag inactive, FH mod inconclusive and NTMT1 inh -14%.
Screening Cc1cc(C)nc(NC(=S)N2CCN(Cc3cccc4ccccc34)CC2)c1 returned NTMT1 inh inconclusive, Sfp qHTS opt 4.7µM*, Bsub HM489 growth inconclusive, Sfp PPTase gel 10µM*, Sfp SAR2 8.1µM*, HSD17B4 inh -11% and ALDH1A1 counter 22µM*.
COc1ccc(C)cc1NC(=O)Cn1c(=O)oc2cc(S(=O)(=O)NCc3ccccc3)ccc21 was read as GALK inh 0%, TSG101-PTAP inh inactive, GPR32 ag -1, B2AR arrestin ag inactive, FH mod 2% and NTMT1 inh 9%.
For COc1cccc(CNC(=O)Cn2c(=O)n3nc(-c4cccc(C)c4)nc3c3ccccc32)c1 the results were GALK inh 1%, TSG101-PTAP inh inactive, GPR32 ag 15, B2AR arrestin ag inactive, FH mod -9% and NTMT1 inh -5%.
`Cc1ccnc(NC(=S)N2CCN(c3cccc(C(F)(F)F)n3)CC2)c1` gave NTMT1 inh inconclusive, Sfp qHTS opt 1.5µM*, Bsub HM489 growth 30µM*, Sfp PPTase gel 7.9µM*, Sfp SAR2 0.73µM*, HSD17B4 inh -26% and ALDH1A1 counter 22µM*.
Screening Cc1cc(C)nc(NC(=S)N2CCN(c3nncs3)CC2)c1 returned NTMT1 inh -25%[57.5 µM], Sfp qHTS opt 13µM*, Bsub HM489 growth inconclusive, Sfp PPTase gel 32µM*, Sfp SAR2 2.3µM*, HSD17B4 inh 0% and ALDH1A1 counter 22µM*.
Cc1cc(C)cc(NS(=O)(=O)c2ccc(-n3cccn3)cc2)c1 was read as GALK inh -1%, TSG101-PTAP inh inactive, GPR32 ag 7, B2AR arrestin ag inactive, FH mod -35% and NTMT1 inh -1%.
`Cc1ccnc(NC(=S)N2CCN(c3cc(C(F)(F)F)cc(C(F)(F)F)c3)CC2)c1` gave NTMT1 inh inconclusive, Sfp qHTS opt 2.4µM*, Bsub HM489 growth 3.3µM*, Sfp PPTase gel 0.79µM*, Sfp gel 0.95µM*, Sfp SAR2 0.65µM*, hGST A1-1 inh inconclusive, HSD17B4 inh 27µM* and ALDH1A1 counter 7.6µM*.
For Cc1ccnc(NC(=S)N2CCCc3ccc(C(F)(F)F)cc32)c1 the results were NTMT1 inh -6%, Sfp qHTS opt 3%, Bsub HM489 growth inconclusive, Sfp PPTase gel 0%, Sfp gel -2%, Sfp SAR2 inconclusive, hGST A1-1 inh inconclusive, HSD17B4 inh inconclusive and ALDH1A1 counter 27µM*.
